# In PubChem BioAssay (NCI):
# This is part of a sample that, as a whole, favours compounds with a hit. Of some 83,000 tested, about 20% had one in any assay.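 Negative percent growth values reflect cell death: -40 means 40% of the cells present at the start died, and -100 means all died.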 Calls of active or inactive are those of the source. Rule for the calls: active = growth percent below 10; inactive = the rest.
# System: UO-31 renal
# Assay: NCI-60 one-dose screen, 48 h (100 = growth as untreated, 0 = no growth, -100 = all killed)
# Conditions: 10 µM unless noted
row,SMILES,growth
1,O=c1c2ccccc2c2nccn2c2cc(Cl)ccc12,70.7% (inactive)
2,COc1ccc(-c2ccc(O)c(C(=O)/C=C/c3cc(OC)c(OC)c(OC)c3)c2)cc1,59.7% (inactive)
3,Cn1cnc([N+](=O)[O-])c1Sc1nc(N)nc2nc[nH]c12,16.9% (inactive)
4,Cc1cc(=O)oc2cc(OCCn3c(C)nn(-c4ccc(Cl)cc4)c3=O)ccc12,42.8% (inactive)
5,O=C1C=CC(=O)N1c1ccccn1,97.1% (inactive)
6,CCN(CC)c1ccc(N=C2C=CC(=O)C=C2NC(C)=O)cc1,71% (inactive)
7,CC1CN(C2CCCCC2)C(=O)NC1=O (stereo not drawn),82% (inactive)
8,COc1ccc2cc(C3=CC(=O)CCC3)ccc2c1,92.4% (inactive)
9,COc1ccc(Cl)cc1Nc1nc(C(F)(F)F)ccc1C(=O)N/N=C/c1c(Cl)cccc1Cl,31.2% (inactive)

# System: TK-10 renal
# Assay: as above
# Conditions: 10 µM unless noted
row,SMILES,growth
1,COc1ccc2c(c1)CC[C@@H]1[C@@H]2CC[C@]2(C)[C@@H](O)C(=O)C[C@@H]12,109% (inactive)
2,C[C@@H]1CN(c2nc3c(cc2F)c(=O)c(C(=O)O)cn3C(C)(C)C)C[C@H](C)N1,102% (inactive)
3,NS(=O)(=O)c1ccc(-n2ncc3c(NC4CCCCC4)ncnc32)cc1,107% (inactive)
4,CCOC(=O)C1=CCC(n2cc(C)c(=O)[nH]c2=O)O1 (stereo not drawn),118% (inactive)
5,O=CNc1ccc2c(c1)Cc1cc([N+](=O)[O-])ccc1-2,37.6% (inactive)
6,CC(=O)[C@H]1CC[C@H]2[C@@H]3C[C@H](C)C4=CC(=O)CC[C@]4(C)[C@H]3C(=O)C[C@]12C,104% (inactive)
7,Cc1ccc2nc(SCC(=O)Nc3ccc(-c4nc5ccccc5s4)c(Cl)c3)[nH]c2c1,109% (inactive)
8,Cc1ccc(C(=O)Cc2ccccc2)c(O)c1,104% (inactive)
9,ICCC(c1ccccc1)(c1ccccc1)c1ccccc1,73.5% (inactive)
10,c1ccc(CN=C(NCc2ccccc2)NCc2ccccc2)cc1,58.6% (inactive)
11,Oc1ccc(/C=N/Nc2nc3ccccc3s2)c(O)c1,22.9% (inactive)
12,O=C(CC(C(=O)c1ccccc1)N1CCN(Cc2ccccc2)CC1)c1ccccc1 (stereo not drawn),96.6% (inactive)
13,CC(NC(N)=S)c1ccccc1 (stereo not drawn),99% (inactive)
14,C[C@]12CCC(=O)C=C1CC[C@H]1[C@@H]3C[C@@H](O)[C@](O)(C(=O)CO)[C@@]3(C)C[C@H](O)[C@@]12F,104% (inactive)
15,O=C(Nc1ccc2c(c1)C(=O)c1ccccc1-2)c1ccccc1,46.9% (inactive)
16,COC(=O)C1=CCC(n2cnc3c(N)ncnc32)O1 (stereo not drawn),104% (inactive)
17,CCN(Cc1cccc(S(=O)(=O)[O-])c1)c1ccc(C(=C2C=CC(=[N+](CC)Cc3cccc(S(=O)(=O)O)c3)C=C2)c2ccccc2S(=O)(=O)O)cc1,93.1% (inactive)
18,CC(NC(=O)Oc1cccc2ccccc12)c1ccccc1 (stereo not drawn),105% (inactive)
19,OC(c1cc(-c2cccc(Cl)c2)nc2ccccc12)C1CCCCN1 (stereo not drawn),-63.2% (active)
20,O=C(Nc1ccccc1OC(=O)c1ccccc1)c1ccccc1,101% (inactive)

row,SMILES,growth
1,Cc1ccccc1NC(=O)NC(CC(N)=O)c1ccc2c(c1)nc(-c1cccc(Oc3ccc(C(C)(C)C)cc3)c1)n2CCCN1CCCCC1C (stereo not drawn),31.1% (inactive)
2,O=C(C(=O)c1cc(Br)ccc1O)c1cc(Br)ccc1O,61.4% (inactive)
3,Fc1ccccc1C1c2ccccc2-c2nccn21 (stereo not drawn),97.4% (inactive)
4,COc1cc(/C=C\C(C)=N\Nc2ccccc2)ccc1O,94.5% (inactive)
5,COc1cc(/C=N/NC(=O)c2ccc(C(F)(F)F)nc2Nc2ccc(Cl)cc2C)ccc1O,49.7% (inactive)
6,O=Cc1ccccc1C(=O)O,93.2% (inactive)
7,COc1cc(NC(=O)NCc2ccco2)ccc1-c1ccc(NC(=O)NCc2ccco2)cc1OC,37.7% (inactive)
8,COc1cccc(/C=N/Nc2nc3ccccc3s2)c1OC,64.8% (inactive)
9,O=C(N/N=C/c1ccc(Cl)cc1Cl)c1ccccc1Nc1cccc(C(F)(F)F)c1,106% (inactive)
10,COc1ccc(NS(=O)(=O)N2CCCCC2)cc1,102% (inactive)
11,O=c1c2ccccc2c2nccn2c2cc(Cl)ccc12,137% (inactive)
12,COc1ccc(-c2ccc(O)c(C(=O)/C=C/c3cc(OC)c(OC)c(OC)c3)c2)cc1,103% (inactive)
13,Cn1cnc([N+](=O)[O-])c1Sc1nc(N)nc2nc[nH]c12,38.5% (inactive)
14,Cc1cc(=O)oc2cc(OCCn3c(C)nn(-c4ccc(Cl)cc4)c3=O)ccc12,59.6% (inactive)
15,O=C1C=CC(=O)N1c1ccccn1,113% (inactive)
16,CCN(CC)c1ccc(N=C2C=CC(=O)C=C2NC(C)=O)cc1,95.9% (inactive)
17,CC1CN(C2CCCCC2)C(=O)NC1=O (stereo not drawn),101% (inactive)
18,COc1ccc2cc(C3=CC(=O)CCC3)ccc2c1,100% (inactive)
19,COc1ccc(Cl)cc1Nc1nc(C(F)(F)F)ccc1C(=O)N/N=C/c1c(Cl)cccc1Cl,67.2% (inactive)
